Test results taken from PubChem BioAssay (NCATS).
Records with an inconclusive call do not appear. Where a call stands in place of a potency, no number is given. A number with no mark means an inactive call. The source made the active and inactive calls. Calls follow the shape of the dose curve; as a rule, active = well fitted cell-killing curve with a large enough effect; inconclusive = small, poorly fitted or top-dose-only effect, or effect the other way; inactive = no such curve, though single readings can be large or run the other way.

What was measured:
[1] = Viability qHTS for spleen associated tyrosine kinase inhibitor (SYKi) naive MV4-11 cells (AID 1963823); also: nearly all actives have a fitted effect of over 40% in size
Procedure, shortened: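 Viability of MV4-11 AML cells lacking prior SYK inhibitor exposure is scored by CellTiter-Glo luminescence following 72 hr compound incubation at 37 C, 5% CO2, seeded at 500 cells per well.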

[2] = Viability qHTS for spleen associated tyrosine kinase inhibitor (SYKi) drug resistant MV4-11 cells (AID 1963824); also: nearly all actives have a fitted effect of over 35% in size
Procedure, shortened: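 SYK-inhibitor-resistant MV4-11 AML cells were seeded at 500 per well onto compound and cultured 72 hours (37 °C, 5% CO2). CellTiter-Glo was then added, and after 10 min at room temperature, luminescence gave viability.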
Potency is read from the fitted curve at half-maximal effect.

Structure (SMILES)	Potency [1]	Potency [2]	viability (% of control) [1]	viability, % of control [2]
CC1(O)CCC2C(C(=O)O)=COC(OC3OC(CO)C(O)C(O)C3OC(=O)/C=C/c3ccc(O)cc3)C21 (stereo not drawn)	inactive	inactive		
COc1ccc(C(OC2OC(CO)C(O)C(O)C2O)C(C)O)cc1 (stereo not drawn)	inactive	inactive		
CC1(C)CC[C@@]2(C(=O)O[C@@H]3O[C@H](CO)[C@@H](O)[C@H](O)[C@H]3O)C(C1)C1=CCC3[C@@]4(C)CC[C@@H](O[C@@H]5O[C@H](C(=O)O)[C@@H](O[C@@H]6OC[C@@H](O)[C@H](O)[C@H]6O)[C@H](O[C@@H]6OC[C@](O)(CO)[C@H]6O)[C@H]5O)C(C)(C)C4CC[C@@]3(C)[C@]1(C)C[C@H]2O (stereo partly drawn)			11.6% [at 9.25 µM]	12% [at 9.25 µM]
CC(CCC1(O)OC2CC3C4CC=C5CC(O[C@@H]6O[C@H](CO)[C@@H](O[C@@H]7O[C@@H](C)[C@H](O)[C@@H](O)[C@H]7O)[C@H](O)[C@H]6O[C@@H]6O[C@@H](C)[C@H](O)[C@@H](O)[C@H]6O)CCC5(C)C4CCC3(C)C2C1C)CO[C@@H]1O[C@H](CO)[C@@H](O)[C@H](O)[C@H]1O (stereo partly drawn)	3.48 µM (active)	3.48 µM (active)		
CC(=O)/C=C/C1(O)C(C)CC(O[C@@H]2O[C@H](CO)[C@@H](O)[C@H](O)[C@H]2O)CC1(C)C (stereo partly drawn)	inactive	inactive		
COC1=CC(=O)C[C@@H](C)[C@@]12Oc1c(Cl)c(OC)cc(OC)c1C2=O	inactive	inactive		
CC1CCC/C=C/C(=O)c2c(O)cc(O)cc2CC(=O)O1 (stereo not drawn)	3.66 µM (active)	2.06 µM (active)		
OC[C@H]1O[C@@H](OCCc2ccccc2)[C@H](O[C@@H]2OC[C@](O)(CO)[C@H]2O)[C@@H](O)[C@@H]1O	inactive	inactive		
O=C(O[C@H]1[C@@H]2C[C@@H]3OC[C@](O)([C@@H]1Cl)[C@H]2C(O[C@@H]1O[C@H](CO)[C@@H](O)[C@H](O)[C@H]1O)O3)c1ccc(O)c(O)c1 (stereo partly drawn)	inactive	inactive		
CC1=C2C=C(CO)C(CO)CCC2(C)CCC1=O (stereo not drawn)	inactive	inactive		
CNc1nc(NCc2ccc(NS(C)(=O)=O)cc2Cl)cc(-c2ccccn2)n1	20.6 µM (active)	23.1 µM (active)		
CC1(CO)CCCC2(C)C1C(OC(=O)c1ccccc1)C=C1C(=O)OCC12O (stereo not drawn)	1.8 µM (active)	1.61 µM (active)		
CC1OC2OC(=O)C3(C)CC4=C(CO)C5=C(CC(=O)C4(C)C(C1=O)C23)C(C)(C)OC(=O)C5 (stereo not drawn)	inactive	inactive		
C[C@@H]1O[C@@H](O[C@H]2[C@H](O)[C@@H](O[C@@H]3O[C@H](CO)[C@@H](O)[C@H](O[C@@H]4O[C@H](CO)[C@@H](O)[C@H](O)[C@H]4O)[C@H]3O)[C@H](O[C@H]3CC[C@@]4(C)C(=CC[C@@H]5C4CC[C@@]4(C)C5C[C@@H]5OC6(CC[C@@](C)(CO[C@@H]7O[C@H](CO)[C@@H](O)[C@H](O)[C@H]7O)O6)[C@@H](C)[C@@H]54)C3)O[C@@H]2CO)[C@H](O)[C@H](O)[C@H]1OC1OC(CO)C(O)C(O)C1O (stereo partly drawn)			77.4% [at 9.25 µM]	109% [at 9.25 µM]
CCC(C)C(=O)O[C@@H]1[C@@H](O)[C@@H](O[C@H]2O[C@H](CO)[C@@H](O)[C@H](O)[C@H]2O)O[C@H](CO)[C@H]1O (stereo partly drawn)	inactive	inactive		
NC(=O)CCCSc1nc(N)nc(-c2c(Cl)cc3c4c(cccc24)COC3)n1	0.0651 µM (active)	0.092 µM (active)		
CC(C)=CCc1cc(C(O)C2NC(=O)CNC(=O)C(Cc3c[nH]c4ccccc34)NC(=O)C3CCCN3C(=O)CNC(=O)C(C(C)C)NC(=O)CNC2=O)ccc1O (stereo not drawn)			78.4% [at 9.25 µM]	92.7% [at 9.25 µM]
C/C(=C/CO)CC[C@H]1[C@]2(C)C[C@H](O)CC(C)(C)[C@H]2CC[C@]1(C)O	inactive	inactive		
C=C1C(=O)OC[C@H]2C(C(=O)O)=CC3CC(C)(C)C[C@@]132 (stereo partly drawn)	inactive	14.6 µM (active)		
